From PubChem BioAssay
CYP2C19 activ = activators of human cytochrome P450 2C19; P33261; recombinant CYP2C19, luciferin-H EGE luminescence; active compounds read high; 0 = fully inhibited enzyme, 1 = untreated enzyme; activation factor at 5 µM; 96,000 tested, under 10 active; AID 1025;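 active = activation factor of at least 2 at 5 µM in the primary screen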;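 note: 0 = wells with 2.5 mM tranylcypromine and 1 = vehicle-only wells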
CYP2C9 inhib = blocks human cytochrome P450 2C9 | P11712 | inhibition, % at 5 µM | hit rate 20% among 96,000 | CYP2C9 Supersomes, luciferin-H conversion, luminescence | AID 777;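 active = blocking of liver enzyme CYP2C9 beyond about 50% at 5 µM, limit read from the data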
Cav32 inh = human Cav3.2 channel inhibition, primary screen; Cav3.2-expressing cells, Fluo-4 calcium fluorescence FDSS; active compounds read low; B-score at 10 µM; hit rate 4% among 100,000;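 active = single-dose well whose peak fluorescence ratio is a statistical outlier from its plate by either plate-standardised score or position-corrected B-score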
CYP2C19 inhib = blocks human cytochrome P450 2C19; AID 778; inhibition, % at 5 µM; CYP2C19 Supersomes, luciferin-H EGE luminescence, 30 min; P33261; hit rate 21% among 96,000;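 active = CYP2C19 inhibition above a set limit at 5 µM in the primary screen, cut at about 50% in these data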;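 note: plate controls were negative control wells for no effect and 2.5 mM tranylcypromine positive control for full effect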
CYP2C9 act = activators of human CYP2C9; P11712; recombinant CYP2C9, luciferin-H conversion, luminescence; active compounds read high; factor 1 = untreated enzyme, 0 = blocked; activation factor at 5 µM; hit rate 1.4% among 96,000; AID 1024;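 active = activation factor of 2 or more for CYP2C9 at a 5 µM dose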;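 note: 0 = sulfaphenazole-blocked wells and 1 = vehicle-only wells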
Starred values were filed as active, the others as inactive; . = not tested or not shown. An excerpt weighted towards active compounds, which were near 27% of everything screened.

SMILES	CYP2C19 activ	CYP2C9 inhib	Cav32 inh	CYP2C19 inhib	CYP2C9 act
CCOC(=O)C(NC(=O)CC)(Nc1ccc(C(O)(C(=O)OCC)C(F)(F)F)cc1C)C(F)(F)F (configuration not stated)	0.7	54*	-1.3	34	0.5
Fc1ccc2c(c1)nnn2C1CCN(Cc2c(Cl)cccc2Cl)CC1	.	.	-0.015	.	.
Cc1ccc(C)c(CN2CCC(n3nnc4cc(F)ccc43)CC2)c1	0.6	6	-1	39	0.9
CC(Cc1ccccc1)[n+]1cc(/N=C(\[O-])Nc2ccccc2)on1 (configuration not stated)	0.7	72*	-0.065	31	0.3
Cc1cccc(CSc2nc3c(cc2C#N)CN(C)CC3)c1	0.3	1	1.2	70*	1
Oc1ccc(C2=CCNCC2)cc1O	.	.	0.058	.	.
Cc1ccc(Cn2nnnc2CN2CCC(n3nnc4cc(C(F)(F)F)ccc43)CC2)cc1	0.7	73*	-2.9	35	0.3
COC(=O)C1=C(c2cc3ccccc3s2)C[C@@H]2CC[C@H]1N2C(=O)N1CCCC1	.	.	-0.045	.	.
CCOC(=O)C(O)(c1ccc(N(CC)C(=O)OC)cc1)C(F)(F)F (configuration not stated)	0.4	69*	0.29	64*	0.3
FC(F)(F)c1ccc2c(c1)nnn2C1CCN(Cc2nnnn2Cc2ccccc2)CC1	0.5	93*	.	48	0.1
Cc1ccc(Cn2nnnc2CN2CCC(n3nnc4cc(C)ccc43)CC2)cc1	0.1	96*	-3	91*	0
CCOC(=O)c1cc(C(O)(C(=O)OC)C(F)(F)F)c(/N=C/N(C)C)o1 (configuration not stated)	0.8	25	0.17	19	0.8
O=C(c1cccn2c(=O)c3ccc(Cl)cc3nc12)N1CCC2(CC1)OCCO2	0.9	14	.	14	0.9
Fc1ccc2c(c1)nnn2C1CCN(Cc2nnnn2C2CCCCC2)CC1	0.3	75*	1.3	67*	0.2
CCOC(=O)N(CC)c1ccc(C(O)(C(=O)OCC)C(F)(F)F)cc1 (configuration not stated)	0.4	77*	-1.3	58*	0.2
Cc1nc2cc(F)ccc2n1C1CCN(Cc2nnnn2CCc2ccccc2)CC1	0.4	62*	-0.55	62*	0.4
COCCCN1CCN(c2nnc3n2-c2sc(Br)cc2C(c2ccccc2Cl)=NC3)CC1	0.6	27	.	44	0.7
COC(=O)C1=C(c2ccc(S(C)(=O)=O)cc2)C[C@@H]2CC[C@H]1N2C(=O)NCCNC(C)=O	.	.	0.0046	.	.
Clc1ccc(COC(Cn2ccnc2)c2ccc(Cl)cc2Cl)c(Cl)c1 (configuration not stated)	.	.	-1.3	.	.
